Source: PubChem BioAssay (Tox21)
Several values for one entry are separate records, joined by “and”; a condition that tells them apart may be missing. Equal entries are not always repeated. Inconclusive results are not listed. More than one record can exist for a structure, and the calls need not agree. Activity calls are given as the source filed them. Calls follow the shape of the dose curve; as a rule, active = well fitted inhibition curve with a large enough effect in the repeat runs; inconclusive = weak or mixed curves; inactive = no such curve, though single readings can be large or run the other way.

molecular target: Cytochrome P450 3A4 (Homo sapiens) (UniProt P08684); assay: Cytochrome P450 Family 3 Subfamily A Member 4 (CYP3A4) small molecule antagonists: luciferase reporter qHTS assay (AID 1671201); conditions: P450-Glo CYP3A4 enzyme, luciferin luminescence, 1 h; series mostly up to 115 µM; activity change, negative = inhibition: at the top concentration; also: nearly all actives have a fitted effect of over 50% in size
Sequence (P08684 whole entry, looked up): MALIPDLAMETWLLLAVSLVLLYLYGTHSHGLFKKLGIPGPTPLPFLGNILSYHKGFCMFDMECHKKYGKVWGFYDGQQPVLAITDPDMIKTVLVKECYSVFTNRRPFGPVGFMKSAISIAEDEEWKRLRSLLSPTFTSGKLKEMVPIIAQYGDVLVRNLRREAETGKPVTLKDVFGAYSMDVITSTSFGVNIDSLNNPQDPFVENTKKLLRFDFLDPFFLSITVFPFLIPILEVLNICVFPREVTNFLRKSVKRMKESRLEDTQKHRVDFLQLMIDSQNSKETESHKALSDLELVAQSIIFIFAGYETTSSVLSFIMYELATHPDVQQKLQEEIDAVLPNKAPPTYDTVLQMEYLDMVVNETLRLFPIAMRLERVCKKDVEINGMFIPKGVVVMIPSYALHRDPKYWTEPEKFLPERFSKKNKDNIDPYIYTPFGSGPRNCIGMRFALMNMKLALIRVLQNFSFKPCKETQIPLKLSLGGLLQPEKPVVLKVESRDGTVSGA
Description: National Center for Advancing Translational Sciences [NCATS]
U.S. Environmental Protection Agency [EPA]
National Institutes of Environmental Health Sciences [NIEHS]
National Toxicology Program [NTP]
U.S. Food and Drug Administration [FDA]
Cytochrome P450 (CYP) enzymes are membrane-bound hemeproteins that play a key role in metabolism of drugs and xenobiotics. Evaluation of the effect of chemicals on CYP isozymes is useful to minimize the adverse drug reactions and toxicities in drug development process. Tox21 chemicals were tested for their effect on CYP enzyme activities by using P450-Glo (TM) screening systems (Promega Corporation, Madison, WI). These systems provide a luminescent method containing proluciferin substrates and are converted to luciferin products by CYP isozymes. The luciferin products formed are detected with a luciferin detection reagent, and the amount of light produced is proportional to CYP activity. P450-Glo (TM) CYP3A4 screening system (Catalog. No. V9910) was used to detect the compounds that interfere in CYP3A4 activity. The positive control compound used for CYP3A4 assay is ketoconazole (Sigma-Aldrich, St. Louis, MO).
Tox21 Assay Protocol Summary:
Two ul of enzyme-substrate mix was dispensed into medium binding white/solid 1536-well plates (Greiner Bio-One North America Inc., Monroe, NC) using a BioRaptr Flying Reagent Dispenser (FRD, Beckman Coulter, Brea, CA). Compounds dissolved in DMSO and positive control (ketoconazole) were transferred to the assay plates at 23 nl using a Pintool station (Wako, San Diego, CA). The assay plates were incubated at room temperature for 10 min. Then 2 ul of NADPH regeneration solution was added to each well of the assay plates using an FRD and incubated at room temperature for 1 h. The reaction was stopped by adding 4 ul of detection reagent using an FRD and after 20 min incubation at room temperature the luminescence signal was measured using a ViewLux plate reader (Perkin Elmer, Shelton, CT). Data were expressed as relative luminescence units.
% is scaled to controls: 0 for no effect and ±100 for the full control effect; potency is read from the fitted curve at half-maximal effect.

Structure (SMILES) | activity change, negative = inhibition | Potency
CCCC[N+]1(C)[C@@H]2CC(OC(=O)[C@H](CO)c3ccccc3)C[C@H]1[C@@H]1O[C@@H]12 (stereo not given in full) | 6.88% [at 52.9 µM] (inactive) | 
CCC(C)Cl (stereo not given) | 6.44% (inactive) | 
C1CCNCC1 | 8.48% (inactive) | 
C[N+](C)(C)CCOC(=O)C(O)(c1ccccc1)c1ccccc1 | 1.69% [at 52.9 µM] (inactive) | 
CCCCC1C(=O)NC(=O)N(C2CCCCC2)C1=O (stereo not given) | -16.3% [at 52.9 µM] (inactive) | 
C=CCOC(=O)C(C)(C)OC(=O)c1cc(-n2c(=O)cc(C(F)(F)F)n(C)c2=O)ccc1Cl |  | 0.553 µM (active)
CCOC(=O)NC(O)C(Cl)(Cl)Cl (stereo not given) | -23.5% [at 52.9 µM] (inactive) | 
O=C(O)C(F)(F)C(F)(F)C(F)(F)C(F)(F)C(F)(F)F | 132% (inactive) | 
O=C(O)c1ccc(=O)[nH]c1 | 1.97% [at 52.9 µM] (inactive) | 
O=C1CC[C@@]2(O)[C@H]3Cc4ccc(O)c5c4[C@@]2(CCN3CC2CC2)[C@H]1O5 | 4.23% [at 52.9 µM] (inactive) | 
CCOC(=O)c1cn2nc(OP(=S)(OCC)OCC)cc2nc1C |  | 28.3 µM (active)
O=C(O)c1cc(I)cc(I)c1I | 458% (inactive) | 
CCCCCCCCP(=O)(O)O | 33.6% (inactive) | 
Cc1ccc2c(C)cccc2c1 | 14.6% (inactive) | 
N#CC(C#N)=C(C#N)C#N |  | 20.9 µM (active)
CC(C)(C)NCC(O)c1ccccc1Cl (stereo not given) | 3.85% [at 52.9 µM] (inactive) | 
CC(Oc1cc(Cl)c(Cl)cc1Cl)C(=O)O (stereo not given) | 47.2% (inactive) | 
Cc1cnc(C2=NC(C)(C(C)C)C(=O)N2)c(C(=O)O)c1 (stereo not given) | 7.09% (inactive) | 
CC(Oc1cccc(Cl)c1)C(=O)O (stereo not given) | 12.1% (inactive) | 
COC(=O)Cc1ccccc1 | 15.2% (inactive) | 

Structure (SMILES) | activity change, negative = inhibition | Potency
c1ccc2sc(SNC3CCCCC3)nc2c1 |  | inactive
CCC1(CC)C(=O)NC(=O)NC1=O | 14% [at 52.9 µM] (inactive) | 
ClCc1ccccc1Cl | 11.9% (inactive) | 
CC[N+]1(C)CCCC(OC(=O)C(O)(c2ccccc2)c2ccccc2)C1 (stereo not given) | -18.9% [at 52.9 µM] (inactive) | 
O=S(=O)(c1ccccc1)c1ccccc1 | 78.2% (inactive) | 
CCN(C(C)=O)c1cccc(-c2ccnc3c(C#N)cnn23)c1 | 40% [at 52.9 µM] (inactive) | 
CC(C)(C)CC(C)(C)c1ccc(O)cc1 |  | inactive
FC(F)OC(F)(F)C(F)Cl (stereo not given) | 3.35% (inactive) | 
O=[N+]([O-])c1cc(Cl)c(Cl)cc1Cl | 20.4% (inactive) | 
C[C@]12C=CC3=C4CCC(=O)C=C4CC[C@H]3[C@@H]1CC[C@@H]2O |  | 31.5 µM (active) and inactive
Nc1c(Br)cc(Br)c2c1C(=O)c1ccccc1C2=O | 1.74% [at 23.6 µM] (inactive) | 
CCCCCl | -14.7% (inactive) | 
NP(N)(=O)NC(=O)c1ccc(F)cc1 | 0.863% [at 52.9 µM] (inactive) | 
N#CC1(N=NC2(C#N)CCCCC2)CCCCC1 |  | 11.2 µM (active)
CN1C(=O)CN=C(c2ccccc2)c2cc([N+](=O)[O-])ccc21 | 6.13% [at 52.9 µM] (inactive) | 
O=C(O)C(F)(F)C(F)(F)C(F)(F)C(F)(F)C(F)(F)C(F)(F)C(F)(F)C(F)(F)F | 19.8% (inactive) | 
CCCCNC(=O)OCC#CI |  | 3.54 µM (active) and 5.64 µM (active)
COCc1cnc(C2=NC(C)(C(C)C)C(=O)N2)c(C(=O)O)c1 (stereo not given) | 5.71% (inactive) | 
CCC1CCC(=O)O1 (stereo not given) | 8.42% (inactive) | 
Nc1ccc2c(c1)Cc1ccccc1-2 |  | 14.1 µM (active)
